IL1B secr inh: qHTS for Inhibitors of Inflammasome Signaling: IL-1-beta AlphaLISA Primary Screen; THP-1 LPS/ATP IL-1B secretion, AlphaLISA, 16 h; hits give low values; activity change, % at 57.5 µM; 360,000 tested, 4.7% active; in the data active = activity change below about -50%; inconclusive = mostly about -30% to -49%
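THP-1 cells pretreated 1 hr with compounds (up to 57.5 uM final), then stimulated with LPS (250 ng/mL final) plus ATP (1.25 mM final); secreted IL-1B measured by AlphaLISA after 16 hr, decreased signal indicating inhibition.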
HT1080 IDH1KD tx: qHTS for induction of synthetic lethality in tumor cells producing 2HG: qHTS for the HT-1080-IDH1KD cell line; 360,000 tested, 2% active; Potency, µM (doses to about 46.1 µM), for inactives: at the highest dose activity, negative = toxicity, most hits filed as cytotoxic; HT-1080 IDH1 knockdown viability, ATP luminescence, 48 h; AID 686971, 2013;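 note: potency is the fitted concentration of half-maximal effect; 0% = DMSO wells and -100% = cell-free medium wells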
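HT-1080-IDH1KD cells (IDH1 knocked down), 750/well in RPMI with 5% FBS, treated with compound 48 h at 37 degrees C. Viability by CellTiter-Glo luminescence, normalised to DMSO and no-cell wells; concentration-response curves classed.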
TDP1 cell CPT: qHTS for Inhibitors of human tyrosyl-DNA phosphodiesterase 1 (TDP1): qHTS in cells in presence of CPT; 420,000 tested, 12% active; Potency, µM (top dose mostly 46.2 µM), inactives show top-dose activity change, negative = growth inhibition, actives largely listed as inhibitors; chicken DT40 Tdp1-/-;hTDP1 cells + 20 nM CPT, ATP luminescence, 48 h; note: potency is the fitted concentration of half-maximal effect; nearly all actives have a fitted effect of over 55% in size
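Chicken DT40 Tdp1-/- cells stably complemented with human TDP1 were seeded at 400 cells/well in medium containing 20 nM camptothecin, exposed to pin-transferred compounds, and grown at 37 °C for at least 48 hr. Viability was read as ATP luminescence.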
TDP1 cell noCPT: qHTS for Inhibitors of human tyrosyl-DNA phosphodiesterase 1 (TDP1): qHTS in cells in absence of CPT; DT40 Tdp1-/- hTDP1 cells, no CPT, ATP luminescence, 48 h; Potency, µM (top dose mostly 46.2 µM), for the others: at the highest dose activity change, negative = growth inhibition, usual class: inhibitors; 420,000 tested, 15% active; note: potency is the fitted concentration of half-maximal effect; nearly all actives have a fitted effect of over 55% in size
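Camptothecin absent (DMSO only). Human TDP1-complemented DT40 knockout cells, 400 cells/well, 37 °C for minimum 48 hr; ATP measured via CellTiter-Glo, 30 min dark incubation, luminescence.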
HT1080-NT tox: qHTS for induction of synthetic lethality in tumor cells producing 2HG: qHTS for the HT-1080-NT fibrosarcoma cell line; 360,000 tested, 1.6% active; Potency, µM (top dose mostly 46.1 µM), for inactives: at the highest dose activity, negative = less viability, hits mostly cytotoxic; HT-1080-NT fibrosarcoma viability, CellTiter-Glo ATP luminescence, 48 h; AID 686970, 2013;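 note: NT is the 2HG producing partner of a matched IDH1 knockdown line; potency is the fitted concentration of half-maximal effect; 0% = DMSO-treated cells and -100% = media-only wells without cells; nearly all actives have a fitted effect of over 55% in size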
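A 48-hour cytotoxicity screen used HT-1080-NT cells plated 2 hours before compound delivery. ATP-based CellTiter-Glo luminescence measured viability, normalized to DMSO and no-cell controls.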
* hit, by the source's call; ? = inconclusive; · = no result shown. Hits are enriched below; roughly 19% of the tested compounds scored in any of these assays. Unless noted, calls come from the whole dose curve; as a rule, active = well fitted curve in the direction sought with a large enough effect; inconclusive = small, poorly fitted or top-dose-only effect, or another doubt; inactive = no such curve, though single readings can be large; an effect the other way counts as inactive or inconclusive. Unless noted, % is set by controls: 0 for no effect and ±100 for the full control effect.

SMILES | IL1B secr inh | HT1080 IDH1KD tx | TDP1 cell CPT | TDP1 cell noCPT | HT1080-NT tox
Cc1ccc(F)c(NC=C2C(=O)OC(C)(C)OC2=O)c1 | 18 | -5% | 0% | 3% | -1%
CC(C)(C)NC(=O)C(c1cc2ccccc2o1)n1c(=O)c(-c2ccco2)nc2ccccc21 (stereo not given) | -3 | 7% | ? | ? | 8%
CC(OC(=O)c1ccc(NC(=O)CC#N)cc1)C(=O)NC(c1ccccc1)c1ccccc1 (stereo not given) | 3 | 21% | -22% | -30% | 1%
Cc1ccc(NC(=O)CSc2nccn(-c3ccc4c(c3)OCCO4)c2=O)cc1 | -12 | 12% | 23µM* | 18µM* | 3%
CCCCNc1nccnc1-c1cccc(C=O)c1 | 40 | 21% | 18µM* | ? | ?
Cc1ccc(C(=O)OCc2cc(=O)n3c(C)csc3n2)s1 | 0 | -3% | -6% | 2% | -3%
O=C(NC1CCCC1)C(c1ccc(F)cc1)N(Cc1ccc(F)cc1)C(=O)CCl (stereo not given) | -104* | 9% | 3.3µM* | 4.6µM* | 8%
CCOC(=O)C1=C[C@@H](C(C)C)N(S(=O)(=O)c2ccc(C)cc2)[C@H]1c1ccc(C(F)(F)F)cc1 | 44 | -19% | ? | 12µM* | -14%
C=CCCC(=O)N1C[C@@H](CO)[C@@H](NC)C[C@H]1c1ccccc1Br | 5 | 10% | -18% | -2% | 13%
NC(=O)c1nsc(C(=O)N(c2cccc(F)c2)C(C(=O)NC2CCCC2)c2ccc(O)cc2)c1N (stereo not given) | 6 | -7% | -27% | -19% | -23%
C[C@@H]1CN([C@H](C)CO)C(=O)CCCn2nncc2CO[C@@H]1CN(C)C(=O)C1CC1 | 23 | 7% | -17% | -4% | 7%
C/C(=N\NC(=O)C(c1ccccc1)c1ccccc1)c1ccccn1 | -97* | 5.8µM* | 4.6µM* | 4.6µM* | 9.2µM*
CC(C)Oc1cc(F)ccc1-c1cc(C(=O)NCc2cccnc2)[nH]n1 | -6 | -1% | 7% | ? | 3%
Nc1nc(Nc2ccc(Cl)cc2)c(NC=O)c(=O)[nH]1 | -14 | -1% | 0% | 3% | -1%
O=C(c1cc(F)c(F)c(F)c1F)N1CCN(C(=O)C2CCCO2)CC1 (stereo not given) | 5 | -6% | 2% | -7% | -1%
CC(=O)NC(c1ccc2ccccc2c1)c1ccc2cccnc2c1O (stereo not given) | 139 | ? | 3.3µM* | 4.6µM* | ?
O=C(COCc1cc(-c2ccc3c(c2)OCO3)on1)Nc1cccnc1 | -4 | 5.8µM* | ? | ? | 6.5µM*
CC[C@@H](C)[C@H](CN[C@H](CNC)C(C)C)NC[C@@H](C)c1ccc(CC(C)C)cc1 | -23 | ? | 1.5µM* | 1.5µM* | ?
COc1ccc(C(CC(=O)c2ccc3c(c2)OCO3)C(=O)O)cc1OC (stereo not given) | 25 | 3% | -3% | 6% | 7%
Cc1ccc(Cc2c(-c3cccc(Cl)c3)nc3cc(C)c(Br)c(C)n23)cc1 | 0 | -12% | -43% | ? | -4%
CCn1c(CN2CCN(Cc3ccc(C)cc3)C(CCO)C2)nc2ccccc21 (stereo not given) | -1 | 1% | -1% | ? | -14%
Cc1ccc(-n2nc(CO)c(C(=O)NCc3cccs3)n2)cc1C | · | · | -25% | -15% | ·
CCC(C)CCN1C(N(C)C)=NC[C@@H]1Cc1ccccc1 (stereo not given in full) | 9 | -6% | 12µM* | ? | -1%
Cc1ccnc(N2C(=O)OC(C)(C)C2(C)O)c1 (stereo not given) | -4 | -3% | 9% | -2% | -1%
CC(C)(C)C(=O)[C@@H]1[C@@H]2C(=O)N(C3CCCCC3)C(=O)[C@@H]2[C@H]2c3ccccc3C=CN12 | -13 | -9% | 23µM* | ? | -9%
SMILES | IL1B secr inh | HT1080 IDH1KD tx | TDP1 cell CPT | TDP1 cell noCPT | HT1080-NT tox
O=C(c1cccc(Oc2c(Cl)cccc2[N+](=O)[O-])c1)N1CCOCC1 | -17 | -11% | ? | ? | -4%
COC(=O)C1=C(C)N(Cc2ccccc2)C(=S)N[C@H]1c1ccccc1 | -13 | -16% | ? | ? | -3%
CCCCN(C(=O)c1ccc2c(c1)OCO2)c1ccccc1 | 21 | 0% | ? | 16µM* | -6%
COc1cc(OC)cc(-c2c(-c3cccs3)c3cc(-c4ccc(N(C)C)nc4)ccc3n2C)c1 | 34 | 2% | 23µM* | 21µM* | 9%
CCOC(=O)N=Nc1c2ccccc2c2nc3no[nH]c3nc12 | -103* | 1µM* | 0.41µM* | 1.3µM* | 1.2µM*
CCN1CCN(CCNC(=O)C2CCCN(Cc3nc(-c4cccc(Cl)c4)oc3C)C2)CC1 (stereo not given) | ? | -19% | 21µM* | 16µM* | -25%
COC(=O)c1ccc(NC(=S)NCCC2=CCCCC2)cc1 | 59 | ? | -12% | -23% | ?
Nc1n[nH]c(N)c1N=Nc1ccc(Cl)cc1Cl | -57* | ? | 1% | 14% | -17%
CCC(Sc1nc2cc3c(cc2c(=O)n1Cc1ccco1)OCO3)C(=O)Nc1cccc(OC)c1 (stereo not given) | 31 | -29% | ? | ? | -18%
N=c1n(CC(=O)c2ccc([N+](=O)[O-])cc2)c2ccccc2n1Cc1ccccc1 | -106* | -6% | 7.3µM* | 5.8µM* | 4%
Fc1ccc(Nc2ncnc3ccc(-c4ccoc4)cc23)cc1 | · | · | 15µM* | ? | ·
O=C(Nc1ccc2oc(-c3cccnc3)nc2c1)c1ccc(-c2ccccc2OC(F)(F)F)o1 | · | · | 10µM* | 9.2µM* | ·
CCC1(CC)C(C#N)C(=O)NC(=O)C1C#N (stereo not given) | 1 | 2% | -3% | -26% | 0%
O=C(NNC(=O)c1ccncc1)Nc1cc(Cl)ccc1Cl | 18 | -1% | 9% | -13% | -2%
O=S(Cc1ccccc1)CC(O)(c1ccc(Cl)cc1)c1ccc(Cl)cc1 (stereo not given) | -59* | ? | ? | ? | ?
CC1(C(=O)NCCCN2CCCC2=O)CCN1CCc1ccccc1 (stereo not given) | 21 | ? | -22% | -1% | 15%
